Test systems include DU-145 prostate; K-562 leukemia; MALME-3M melanoma; MDA-MB-231 breast; RXF 393 renal; SF-268 CNS; SF-295 CNS; SF-539 CNS; UACC-257 melanoma; M14 melanoma; HCT-15 colon; HT29 colon; SNB-75 CNS; SNB-19 CNS; U251 CNS; PC-3 prostate; SK-MEL-5 melanoma; UACC-62 melanoma; LOX IMVI melanoma; SK-MEL-28 melanoma.
Common to all, as to experiment: NCI-60 one-dose screen, 48 h (100 = growth as untreated, 0 = no growth, -100 = all killed)
Holding throughout (conditions): 10 µM

Consider eight compounds from PubChem BioAssay (NCI).

Compounds without any hit were thinned out: in the full panel of roughly 83,000, 20% have a hit.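 Percent growth is the endpoint: 0 to 100 indicates growth inhibition (40 means 60% inhibition), 0 means no net growth, and negative values indicate cell death.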 Values without a mark were called inactive. Activity calls are given as the source filed them. The calls were made as follows: active = growth percent below 10; inactive = the rest.

In the case of `CC(=O)n1nc(C(=O)OC(C)(C)C)c2cc(F)c(F)cc21`, the growth with DU-145 prostate is 102%; in the experiment with K-562 leukemia it was 110%; with MALME-3M melanoma, 98.7%; in the experiment on MDA-MB-231 breast it was 94%; with RXF 393 renal, 126%; in the experiment with SF-268 CNS, 101%. In addition, the growth with SF-295 CNS was 101%; in the experiment with SF-539 CNS it was 104%; in the experiment on UACC-257 melanoma, 113%; in the experiment on M14 melanoma, 90.9%; with HCT-15 colon it was 101%; with HT29 colon it was 100%. Further, the growth in the experiment on SNB-75 CNS is 80.2%; in the experiment on SNB-19 CNS, 94.9%; with U251 CNS it was 104%; in the experiment on PC-3 prostate, 97.7%; with SK-MEL-5 melanoma it was 87%; in the experiment with UACC-62 melanoma, 80.3%. In addition, the growth was 98.2% in the experiment on LOX IMVI melanoma and 96.8% in the experiment on SK-MEL-28 melanoma.
Regarding `O=C(COc1ccc(-c2nc3ccccc3[nH]2)cc1)N=Nc1c(O)[nH]c2ccccc12`, the growth with DU-145 prostate was 101%; with K-562 leukemia, 44.8%; in the experiment on MALME-3M melanoma, 80.9%; in the experiment on MDA-MB-231 breast it was 84.5%; with RXF 393 renal it was 107%; in the experiment on SF-268 CNS it was 98.3%. The growth in the experiment on SF-295 CNS was 102%; in the experiment with SF-539 CNS, 106%; with UACC-257 melanoma, 110%; in the experiment on M14 melanoma, 116%; in the experiment with HCT-15 colon, 105%; in the experiment with HT29 colon it was 100%. Also, the growth was 104% with SNB-75 CNS; 93.4% in the experiment with SNB-19 CNS; 55.9% with U251 CNS; 86.5% in the experiment with PC-3 prostate; 102% in the experiment with SK-MEL-5 melanoma; 96.2% in the experiment with UACC-62 melanoma. In addition, the growth with LOX IMVI melanoma is 100%; in the experiment with SK-MEL-28 melanoma it was 99.7%.
Turning to `O=C(/C=C/c1ccc(Cl)cc1)c1ccc(Br)cc1`, the growth was 101% in the experiment on DU-145 prostate; 97.5% in the experiment with K-562 leukemia; 102% in the experiment with MALME-3M melanoma; 102% with MDA-MB-231 breast; 114% in the experiment with RXF 393 renal; 102% with SF-268 CNS. The growth in the experiment with SF-295 CNS is 95.9%; in the experiment on SF-539 CNS it was 94%; in the experiment on UACC-257 melanoma, 106%; in the experiment on M14 melanoma it was 100%; in the experiment on HCT-15 colon, 90.4%; in the experiment with HT29 colon, 73.7%. Further, the growth with SNB-75 CNS is 101%; with SNB-19 CNS, 99%; in the experiment with U251 CNS it was 89.4%; with PC-3 prostate, 97.4%; in the experiment with SK-MEL-5 melanoma, 105%; with UACC-62 melanoma, 92.6%. Also, the values for the growth with LOX IMVI melanoma and with SK-MEL-28 melanoma were 83.4% and 96.5%, respectively.
In the case of `CCN(CC)CCOC(=O)c1ccc(NC(=O)Nc2cccc(Cl)c2)cc1`, the growth is 105% with DU-145 prostate; 91.1% with K-562 leukemia; 97.6% in the experiment on MALME-3M melanoma; 93.7% in the experiment with MDA-MB-231 breast; 99.4% with RXF 393 renal; 97.3% in the experiment on SF-268 CNS. The growth is 93% with SF-295 CNS; 98.7% in the experiment with SF-539 CNS; 91% in the experiment with UACC-257 melanoma; 103% with M14 melanoma; 95.6% in the experiment on HCT-15 colon; 96.3% in the experiment with HT29 colon. Moreover, the growth was 81.8% with SNB-75 CNS; 108% in the experiment on SNB-19 CNS; 96.5% with U251 CNS; 94.7% in the experiment on PC-3 prostate; 101% with SK-MEL-5 melanoma; 102% with UACC-62 melanoma. For the same compound, the values for the growth in the experiment with LOX IMVI melanoma and with SK-MEL-28 melanoma were 94.6% and 106%, respectively.
In the case of `CCCCn1c(=O)[nH]c2c(c1=O)C(c1ccc(Cl)cc1)c1c([nH]c(=O)n(CCCC)c1=O)N2`, the growth with DU-145 prostate is 105%; in the experiment with K-562 leukemia, 105%; with MALME-3M melanoma it was 89.8%; with MDA-MB-231 breast it was 106%; with RXF 393 renal it was 109%; with SF-268 CNS, 99%. Besides, the growth in the experiment with SF-295 CNS is 89.8%; in the experiment with SF-539 CNS, 101%; with UACC-257 melanoma it was 96.8%; in the experiment with M14 melanoma, 96.6%; in the experiment with HCT-15 colon it was 95.6%; with HT29 colon, 97.2%. The growth in the experiment on SNB-75 CNS is 91.7%; with SNB-19 CNS it was 99.5%; in the experiment on U251 CNS, 94%; in the experiment with PC-3 prostate, 93.4%; in the experiment with SK-MEL-5 melanoma, 102%; in the experiment on UACC-62 melanoma, 98.2%. Also, the growth in the experiment with LOX IMVI melanoma is 94.9%; in the experiment on SK-MEL-28 melanoma it was 102%.
Regarding `NC(=O)C1CCCN(Cc2c[nH]c3ccccc23)C1` (stereo not given), the growth in the experiment on DU-145 prostate is 106%; with K-562 leukemia, 97.3%; in the experiment on MALME-3M melanoma, 99.7%; in the experiment with MDA-MB-231 breast, 99.8%; in the experiment with RXF 393 renal it was 95.2%; with SF-268 CNS, 96%. Further, the growth in the experiment on SF-295 CNS is 92.7%; with SF-539 CNS, 92.9%; in the experiment with UACC-257 melanoma it was 96.5%; in the experiment on M14 melanoma it was 99%; in the experiment with HCT-15 colon, 102%; in the experiment on HT29 colon it was 95.6%. The growth in the experiment on SNB-75 CNS was 85.9%; in the experiment on SNB-19 CNS, 103%; with U251 CNS, 95.2%; with PC-3 prostate, 91.2%; in the experiment with SK-MEL-5 melanoma, 99.6%; with UACC-62 melanoma it was 104%. Moreover, the growth is 90.1% in the experiment with LOX IMVI melanoma and 110% with SK-MEL-28 melanoma.
In the case of `CNC(=S)Sc1ccc([N+](=O)[O-])cc1[N+](=O)[O-]`, the growth is 38.1% in the experiment on DU-145 prostate; 7.74% (active) in the experiment with K-562 leukemia; 87.1% in the experiment on MALME-3M melanoma; 50.8% in the experiment with MDA-MB-231 breast; 97.4% in the experiment with RXF 393 renal; 94.2% in the experiment with SF-268 CNS. Further, the growth in the experiment on SF-295 CNS is 95.1%; with SF-539 CNS, 25.9%; in the experiment with UACC-257 melanoma, 62.5%; in the experiment on M14 melanoma, 24.3%; with HCT-15 colon, 36.8%; in the experiment with HT29 colon, 4.84% (active). In addition, the growth in the experiment with SNB-75 CNS is 88.1%; with SNB-19 CNS, 94.3%; in the experiment on U251 CNS, 72.5%; with PC-3 prostate, 84.4%; in the experiment with SK-MEL-5 melanoma it was 44.8%; with UACC-62 melanoma it was 81.6%. The results for the growth in the experiment with LOX IMVI melanoma and in the experiment with SK-MEL-28 melanoma were 19.3% and 66.1%, respectively.
On to `Nc1ccccc1NC(=O)CCCCCCC(=O)Nc1ccc2c(c1)/C(=C/c1ccc[nH]1)C(=O)N2`, for which the growth is 28.7% in the experiment with DU-145 prostate; 46.8% with K-562 leukemia; 20% in the experiment with MALME-3M melanoma; 55.5% with MDA-MB-231 breast; 21.2% in the experiment with RXF 393 renal; 23.3% in the experiment with SF-268 CNS. Also, the growth with SF-295 CNS is 49.9%; with SF-539 CNS, 17%; in the experiment with UACC-257 melanoma, 63.5%; in the experiment on M14 melanoma, 50.4%; in the experiment on HCT-15 colon, 89.8%; with HT29 colon, 48.2%. Moreover, the growth was -2.9% (active) in the experiment with SNB-75 CNS; 49.8% with SNB-19 CNS; 20.5% with U251 CNS; 29% in the experiment with PC-3 prostate; 55.1% with SK-MEL-5 melanoma; 25.8% in the experiment on UACC-62 melanoma. Also, the growth in the experiment on LOX IMVI melanoma is 43.9%; in the experiment on SK-MEL-28 melanoma, 42.7%.
